The source of these data is PubChem BioAssay (NCATS).

Values without a mark were called inactive. Results filed as inconclusive are left out. Activity calls are given as the source filed them. Unless noted, calls come from the whole dose curve; as a rule, active = well fitted curve in either direction with a large enough effect (not every such curve was filed as active); inconclusive = small, poorly fitted or top-dose-only effect, or another doubt; inactive = flat fitted curve, though single readings scatter. Some results are limits rather than exact numbers.

Assay [1] concerns the target Lysosomal acid glucosylceramidase (Homo sapiens) (UniProt P04062). Description: Glucocerebrosidase-p2 (AID 348; in the data active = potency below about 10 µM; note: potency is the fitted concentration of half-maximal effect). To be noted: purified GBA, blue fluorogenic substrate, 40 min. In a few lines: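 Normal human glucocerebrosidase (0.2 nM) with blue fluorogenic substrate (80 uM final) in citrate/phosphate pH 5.9 with 10mM sodium taurocholate, 0.01% tween-20; 40 min RT, NaOH/glycine stop; fluorescence Ex 365/Em 440; AC50 from a titration from 0.6 nM upwards.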

Assay [2] can be described thus: AP1 Signaling Pathway (AID 357). Note: % is set by controls: 0 for no effect and ±100 for the full control effect. To be noted: ME-180 AP-1-bla reporter, EGF-induced, beta-lactamase ratio, 5 h; at 7.69 µM (top of the series) unless noted. In short, it runs like this: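 In this screen, ME-180 cells in Opti-MEM with 0.5% dialyzed FBS received EC50 EGF and compound titrations for 5 h. AP-1 reporter beta-lactamase was detected via CCF4 ratio, giving AC50 for positive and negative modulators.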

A short description of assay [3]: NFAT Signaling Pathway (AID 444).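 Note: carbachol stimulus at about its EC50 of 1 µM final; % is set by controls: 0 for no effect and ±100 for the full control effect.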 To be noted: Jurkat NFAT-bla M1, carbachol, beta-lactamase ratio, 5 h; at 7.69 µM (top of the series) unless noted. In short, it runs like this: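 Read-out: CCF4 FRET ratio (460 nm/530 nm) after 1 h RT dye loading, used for %activity and AC50 from titration series. Cells: Jurkat NFAT-β-lactamase/M1 line, treated with compound plus 1 uM carbachol for 5 h, 37 °C.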

Assay [4] is described as follows: Stat Signaling Pathway (AID 446).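 Note: ME-180 cervical cancer cells given 40 pM IL-6 alongside compound; SIE-controlled beta-lactamase reporter measured as 460/530 nm FRET emission ratio; % is set by controls: 0 for no effect and ±100 for the full control effect.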 Conditions: ME-180 (cervical carcinoma) SIE beta-lactamase reporter, IL-6 stimulated, 5 h; at 7.69 µM (top of the series) unless noted. In a few lines: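 Emission at 460 and 530 nm (excitation 405 nm) reports SIE-controlled beta-lactamase in ME-180 cells. Cells received compound with 40 pM IL-6 for 5 hrs at 37 C; data scaled between 300 pM IL-6 and 125 nM JAK-inhibitor controls.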

Assay [5] deals with Mitogen-activated protein kinase 10 (Mus musculus) (UniProt Q61831). Description: JNK3 AlphaScreen Assay (AID 530).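 Note: kinase came from lysate of stimulated human HepG2 cells; signal reports phosphorylation of biotinylated GST-cJun 1-79 at Ser73 with 10 µM ATP; % is set by controls: 0 for no effect and ±100 for the full control effect.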 To be noted: JNK3 lysate, c-Jun phosphorylation; series mostly up to 57.1 µM. In a few lines: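 Kinase buffer: 20 mM Tris-HCl pH 7.6, 10 mM MgCl2, 1 mM DTT, 0.1 mM Na3VO4, 0.01% Tween-20; ATP 10 uM. Substrate biotin-GST-cJun(1-79), enzyme from activated HepG2 lysates. Detection by Ser73 phospho-antibody AlphaScreen.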
Background: In Alpha technology, singlet oxygen from a donor bead excites a nearby acceptor bead.

The target of assay [6] is 3',5'-cyclic-AMP phosphodiesterase 4B (Homo sapiens) (UniProt Q07343). Description: qHTS Assay for Inhibitors of PDE-IV (AID 607; active = well fitted activation curve with a large enough effect in the main read-out, with a control signal flat, not every such curve was filed as active; note: % of control where 0% means no effect). Conditions: HEK293 ACTOne CNG channel cells, membrane potential fluorescence; series mostly up to 22.9 µM. In short, it runs like this:
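The readout is membrane depolarisation from a cAMP-sensing CNG channel, detected with a potential dye at ex 535/em 590. Cells were HEK293-derived (endogenous PDE-IV) at 1000 cells/well, titrated up to 22.9 uM final.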
On the technique in general: In qHTS, concentration-response curves come from the screen itself.

Assay [7] addresses Cytochrome P450 1A2 (Homo sapiens) (UniProt P05177). Description: p450-cyp1a2 (AID 410; calls by dose curve; note: potency is the fitted concentration of half-maximal effect;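 for activity change, negative = inhibition: -100% = full effect of reference inhibitor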). Conditions: recombinant CYP1A2, luciferin-ME demethylation, luminescence; series mostly up to 11.4 µM. In a few lines: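 Read-out is luminescence from luciferin produced by CYP1A2 demethylation of Luciferin-ME (100uM, at Km). Detection reagent stopped the 60 min NADPH-dependent reaction; signals were normalized to 57 uM furafylline.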

Assay [8] deals with Glucocorticoid receptor (Homo sapiens) (UniProt P04150). Description: GR-GFP Redistribution (AID 450;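 active = compounds whose dose series gives a full or clear partial fitted curve of increased nuclear translocation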; note: potency is the fitted concentration of half-maximal effect). Conditions: U2OS GR-GFP nuclear translocation, laser cytometry, 2 h.
For assay [9] the target is unchanged. Description: GR-EFC Redistribution (AID 451; calls by dose curve; note: potency is the fitted concentration of half-maximal effect). Conditions: CHO-K1 GR-EFC translocation, beta-gal luminescence, 2 h. In short, it runs like this:
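Translocation of GR-ED fusion to nuclear EA restores b-gal, read by luminescence after 1 h room-temperature detection. Engineered CHO-K1 biosensor cells, 1,000/well, exposed 2 h at 37 C to titrations up to 46 uM final.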

For assay [10], the target named is Cytochrome P450 2D6 (Homo sapiens) (UniProt P10635). Description: qHTS Assay for Inhibitors and Substrates of Cytochrome P450 2D6 (AID 891; active = well fitted curve in the direction sought with a large enough effect; an effect the other way counts as inactive or inconclusive; note: potency is the fitted concentration of half-maximal effect; nearly all actives have a fitted effect of over 60% in size). Conditions: recombinant CYP2D6, luciferin-ME EGE luminescence; series mostly up to 11.4 µM. In short, it runs like this:
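Luminescent read-out of luciferin formed by 5 nM human CYP2D6 demethylating 30 uM Luciferin-ME EGE (Km level) over 60 min at room temperature after NADPH regeneration addition. Data normalized to full inhibition by 1.43 uM quinidine.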

Assay [11] concerns the target Cytochrome P450 2C19 (Homo sapiens) (UniProt P33261). Description: qHTS Assay for Inhibitors and Substrates of Cytochrome P450 2C19 (AID 899; active = well fitted curve in the direction sought with a large enough effect; an effect the other way counts as inactive or inconclusive; note: potency is the fitted concentration of half-maximal effect; nearly all actives have a fitted effect of over 60% in size). Conditions: recombinant CYP2C19, luciferin-H EGE luminescence; series mostly up to 11.4 µM. In short, it runs like this:
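Luminescence readout of luciferin formed from 10uM Luciferin-H EGE (KM level) by 5 nM CYP2C19 in 50mM KPO4. 60 min NADPH-driven reaction at 37C after 10 min compound preincubation; data scaled to 57uM ketoconazole inhibition.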

The target of assay [12] is Guanine nucleotide-binding protein G(i) subunit alpha-1 (Homo sapiens) (UniProt P63096). Description: qHTS Assay for Inhibitors of RGS12 GoLoco Motif Activity (Green Fluorophore) (AID 879; active = well fitted curve in the direction sought with a large enough effect; an effect the other way counts as inactive or inconclusive;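 note: 0% = labeled peptide with Gαi1 and full inhibition = labeled peptide alone without protein; negative values mean loss of peptide binding seen as reduced polarization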). To be noted: Galphai1/FITC-RGS12 GoLoco peptide, fluorescence polarization; series mostly up to 57.1 µM. In short, it runs like this:
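A drop in FITC polarization marked displacement of the FITC-tagged RGS12 GoLoco peptide (10 nM) from Gαi1 (50 nM). Compounds were incubated 10 min at room temperature in Tris pH 7.5 buffer containing 150 mM NaCl, 0.1 mM GDP and 0.05% NP40; unlabeled peptide titration served as control.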

Assay [13] can be described thus: qHTS Assay for Identification of Small Molecule Agonists for Thrombopoietin (TPO) Signaling Pathway (AID 917; active = well fitted curve in the direction sought with a large enough effect; an effect the other way counts as inactive or inconclusive; note: % is set by controls: 0 for no effect and ±100 for the full control effect). Conditions: TPO signaling pathway reporter cells, agonist qHTS; series mostly up to 38.5 µM. In short, it runs like this: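 Quantitative HTS for pathway activators: compounds were pin-transferred onto IL-3-starved Ba/F3 cells expressing human TPO receptor, TPO was added at its EC50 (26 pM final), and after 24 hrs at 37 C reporter luciferase was measured.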

The target of assay [14] is Muscarinic acetylcholine receptor M1 (Rattus norvegicus) (UniProt P08482). Description: qHTS Assay for Antagonists of Acetylcholine Muscarinic M1 Receptor: Kinetic Measurement of Intracellular Calcium Response (AID 943; active = well fitted curve in the direction sought with a large enough effect; an effect the other way counts as inactive or inconclusive;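 note: Fluo-4 calcium signal as peak divided by basal fluorescence over 4 min; nearly all actives have a fitted effect of over 75% in size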). Conditions: M1-expressing cells, kinetic intracellular calcium fluorescence; series mostly up to 35.3 µM. In short, it runs like this:
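Quantitative HTS in CHO-M1 (rat receptor) cells: 10 min compound exposure ahead of 100 nM carbachol, Fluo-4 fluorescence followed 4 min, value expressed as peak-to-basal ratio.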

Assay [15] shares this target. Description: qHTS Assay for Antagonists of Acetylcholine Muscarinic M1 Receptor: Measurement of IP-One Response (AID 944; active = well fitted curve in the direction sought with a large enough effect; an effect the other way counts as inactive or inconclusive; note: nearly all actives have a fitted effect of over 75% in size). To be noted: CHO-M1 cells, IP-One HTRF, antagonist mode; series mostly up to 46.1 µM. In a few lines:
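Antagonism was measured as loss of carbachol-driven (EC80) IP1 accumulation in CHO cells carrying rat M1, using a homogeneous IP-One TR-FRET kit read at 620 and 665 nm.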

Assay [16] addresses Pyruvate kinase (Leishmania mexicana) (UniProt Q27686). Description: qHTS Validation Assay for Inhibitors of Leishmania Mexicana Pyruvate Kinase (AID 945; active = well fitted curve in the direction sought with a large enough effect; an effect the other way counts as inactive or inconclusive;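 note: 0% = DMSO only neutral control wells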). To be noted: purified L. mexicana pyruvate kinase, enzyme activity, E451W mutant enzyme; series mostly up to 57.5 µM. In short, it runs like this:
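Substrate mix (0.5 mM PEP, 0.1 mM ADP, 7 mM MgCl2, 50 mM KCl, pH 7.2 imidazole) received compound by pin tool, then 0.2 nM LmPYK E451W. After 1 h at room temperature, PKLight was added and luminescence measured.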

Assay [17] deals with Pyruvate kinase PKM (Homo sapiens) (UniProt P14618). Description: qHTS Assay for Activators of Human Muscle Pyruvate Kinase (AID 954; active = well fitted curve in the direction sought with a large enough effect, not every such curve was filed as active;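 note: 0% = uninhibited enzyme and -100% = no enzyme or full thiadiazolimine inhibition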). Conditions: purified human muscle pyruvate kinase, luciferase-coupled luminescence, 1 h; series mostly up to 57.5 µM. In a few lines: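 PKM2, human, >95% pure, 0.1 nM; PEP 0.5 mM (Km), ADP 0.1 mM; 50 mM imidazole pH 7.2, 50 mM KCl, 0.01% Tween 20, 0.05% BSA; 1 h RT; luciferase luminescence readout.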

In assay [18] the target is Alpha-galactosidase A (Homo sapiens) (UniProt P06280). Description: Counterscreen for Glucocerebrosidase Inhibitors: qHTS Assay for Human alpha-Galactosidase at pH 4.5 (AID 992; active = well fitted curve in the direction sought with a large enough effect; an effect the other way counts as inactive or inconclusive; note: 0% is about no effect). Conditions: purified enzyme, fluorogenic substrate; series mostly up to 76.9 µM. In a few lines:
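Fluorogenic 4-MU alpha-D-galactoside (80 uM) hydrolysis, 2 nM enzyme, pH 4.5 citrate buffer + 0.005% Tween-20; 20 min RT; NaOH/glycine pH 10 stop; Ex365/Em440. Compounds titrated 0.7 nM–77 uM; Hill-equation AC50.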
For orientation: The purpose of a counterscreen is to sort out artefacts and off-target activity.

Assay [19] addresses alpha-glucosidase (Oryza sativa, rice) (UniProt Q653V4). Description: Counterscreen for Glucocerebrosidase Inhibitors: qHTS Assay for Rice alpha-Glucosidase at pH 5.0 (AID 997; active = well fitted curve in the direction sought with a large enough effect; an effect the other way counts as inactive or inconclusive;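 note: 0% = full activity with enzyme and -100% = basal without enzyme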). To be noted: rice alpha-glucosidase enzyme activity; series mostly up to 76.9 µM. In a few lines: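 Endpoint fluorogenic assay at pH 5.0: compounds (0.7 nM to 77 uM) titrated against 4 nM rice enzyme and 400 uM 4-MU-alpha-glucoside for 20 min at room temperature; NaOH/glycine stop, read ex 365/em 440 nm, Hill-fitted AC50.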

Assay [20] concerns the target Alpha-galactosidase (Coffea arabica) (UniProt Q42656). Description: Counterscreen for Glucocerebrosidase Inhibitors: qHTS Assay for Coffee Bean alpha-Galactosidase at pH 5.9 (AID 998; active = well fitted curve in the direction sought with a large enough effect; an effect the other way counts as inactive or inconclusive;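 note: plate controls were uninhibited enzyme for no effect and no-enzyme basal signal for full effect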). To be noted: coffee bean alpha-galactosidase enzyme assay; series mostly up to 76.9 µM. In a few lines:
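Fluorogenic 4-MU substrate hydrolysis, 80 uM substrate and 2 nM coffee bean alpha-galactosidase, pH 5.9 citrate buffer, 20 min at room temperature, then NaOH/glycine stop. Titration 0.7 nM–77 uM, normalized to no-enzyme and enzyme controls, AC50 via Hill equation.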

Chain of Glucocorticoid receptor (Homo sapiens) (P04150 whole entry, looked up): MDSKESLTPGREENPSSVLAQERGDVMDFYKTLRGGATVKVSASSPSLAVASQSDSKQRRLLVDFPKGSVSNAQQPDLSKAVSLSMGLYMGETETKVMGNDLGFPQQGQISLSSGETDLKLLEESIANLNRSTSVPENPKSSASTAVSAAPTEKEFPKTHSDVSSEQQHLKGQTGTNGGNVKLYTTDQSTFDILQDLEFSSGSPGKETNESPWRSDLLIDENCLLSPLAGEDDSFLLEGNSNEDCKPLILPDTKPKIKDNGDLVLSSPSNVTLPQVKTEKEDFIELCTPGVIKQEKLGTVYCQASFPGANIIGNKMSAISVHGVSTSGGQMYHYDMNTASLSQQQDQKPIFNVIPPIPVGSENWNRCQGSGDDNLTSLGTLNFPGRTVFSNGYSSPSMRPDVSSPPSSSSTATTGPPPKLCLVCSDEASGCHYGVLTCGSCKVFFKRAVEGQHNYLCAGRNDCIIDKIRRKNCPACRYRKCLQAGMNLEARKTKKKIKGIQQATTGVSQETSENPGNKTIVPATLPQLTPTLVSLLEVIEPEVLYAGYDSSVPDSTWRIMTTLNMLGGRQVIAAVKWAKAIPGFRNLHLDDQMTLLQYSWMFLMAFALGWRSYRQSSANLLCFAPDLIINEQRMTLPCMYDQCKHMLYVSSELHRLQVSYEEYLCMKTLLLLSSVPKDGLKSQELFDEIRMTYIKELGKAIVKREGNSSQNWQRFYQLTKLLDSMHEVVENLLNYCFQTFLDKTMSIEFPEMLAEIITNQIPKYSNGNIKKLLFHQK
Chain of Cytochrome P450 1A2 (Homo sapiens) (P05177 whole entry, looked up): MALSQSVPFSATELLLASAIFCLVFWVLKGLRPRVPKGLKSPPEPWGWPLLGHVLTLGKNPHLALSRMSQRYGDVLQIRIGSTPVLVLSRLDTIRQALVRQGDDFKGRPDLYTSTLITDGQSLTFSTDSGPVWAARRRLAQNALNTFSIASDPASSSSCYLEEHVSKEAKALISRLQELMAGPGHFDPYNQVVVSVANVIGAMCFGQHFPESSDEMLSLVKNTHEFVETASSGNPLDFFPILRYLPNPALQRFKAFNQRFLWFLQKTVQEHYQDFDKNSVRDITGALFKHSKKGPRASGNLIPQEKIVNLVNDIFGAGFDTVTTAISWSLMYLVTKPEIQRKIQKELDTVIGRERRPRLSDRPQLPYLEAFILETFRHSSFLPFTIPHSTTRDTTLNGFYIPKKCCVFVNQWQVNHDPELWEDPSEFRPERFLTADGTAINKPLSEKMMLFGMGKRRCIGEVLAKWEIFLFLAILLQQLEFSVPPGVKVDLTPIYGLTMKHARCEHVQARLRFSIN
Chain of Lysosomal acid glucosylceramidase (Homo sapiens) (P04062 whole entry, looked up): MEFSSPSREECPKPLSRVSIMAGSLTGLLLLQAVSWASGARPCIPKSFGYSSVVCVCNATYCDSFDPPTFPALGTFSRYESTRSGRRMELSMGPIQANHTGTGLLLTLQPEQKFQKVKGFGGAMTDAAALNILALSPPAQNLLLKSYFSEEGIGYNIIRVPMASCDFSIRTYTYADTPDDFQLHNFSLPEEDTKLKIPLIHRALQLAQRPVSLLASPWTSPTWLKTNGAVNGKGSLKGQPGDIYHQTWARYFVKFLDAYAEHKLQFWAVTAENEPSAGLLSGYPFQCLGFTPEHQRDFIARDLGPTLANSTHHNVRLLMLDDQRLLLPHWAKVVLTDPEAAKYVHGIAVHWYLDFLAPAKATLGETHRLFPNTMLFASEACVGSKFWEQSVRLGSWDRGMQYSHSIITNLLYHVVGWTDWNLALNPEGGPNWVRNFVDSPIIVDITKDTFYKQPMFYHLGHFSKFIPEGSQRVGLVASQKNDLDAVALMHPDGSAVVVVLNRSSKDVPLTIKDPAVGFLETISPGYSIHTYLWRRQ
Chain of 3',5'-cyclic-AMP phosphodiesterase 4B (Homo sapiens) (Q07343 whole entry, looked up): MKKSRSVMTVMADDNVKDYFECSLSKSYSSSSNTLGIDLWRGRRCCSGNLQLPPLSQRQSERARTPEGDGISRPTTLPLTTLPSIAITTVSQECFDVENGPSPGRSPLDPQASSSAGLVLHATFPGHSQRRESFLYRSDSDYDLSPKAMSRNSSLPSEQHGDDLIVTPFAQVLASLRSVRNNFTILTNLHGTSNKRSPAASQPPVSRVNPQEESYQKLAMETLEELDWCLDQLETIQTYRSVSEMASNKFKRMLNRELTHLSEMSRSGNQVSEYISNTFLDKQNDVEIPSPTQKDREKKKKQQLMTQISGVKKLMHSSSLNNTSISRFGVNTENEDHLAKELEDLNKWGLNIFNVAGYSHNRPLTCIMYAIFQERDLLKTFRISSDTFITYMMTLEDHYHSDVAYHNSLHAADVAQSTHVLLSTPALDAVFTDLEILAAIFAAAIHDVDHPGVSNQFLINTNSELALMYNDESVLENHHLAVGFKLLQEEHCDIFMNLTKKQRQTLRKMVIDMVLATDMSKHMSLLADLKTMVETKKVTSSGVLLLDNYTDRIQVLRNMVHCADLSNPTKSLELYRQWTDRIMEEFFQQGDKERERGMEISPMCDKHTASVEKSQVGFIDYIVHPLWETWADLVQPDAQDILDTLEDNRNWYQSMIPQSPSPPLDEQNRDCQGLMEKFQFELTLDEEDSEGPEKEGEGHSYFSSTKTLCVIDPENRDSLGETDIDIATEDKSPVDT
Chain of Muscarinic acetylcholine receptor M1 (Rattus norvegicus) (P08482 whole entry, looked up): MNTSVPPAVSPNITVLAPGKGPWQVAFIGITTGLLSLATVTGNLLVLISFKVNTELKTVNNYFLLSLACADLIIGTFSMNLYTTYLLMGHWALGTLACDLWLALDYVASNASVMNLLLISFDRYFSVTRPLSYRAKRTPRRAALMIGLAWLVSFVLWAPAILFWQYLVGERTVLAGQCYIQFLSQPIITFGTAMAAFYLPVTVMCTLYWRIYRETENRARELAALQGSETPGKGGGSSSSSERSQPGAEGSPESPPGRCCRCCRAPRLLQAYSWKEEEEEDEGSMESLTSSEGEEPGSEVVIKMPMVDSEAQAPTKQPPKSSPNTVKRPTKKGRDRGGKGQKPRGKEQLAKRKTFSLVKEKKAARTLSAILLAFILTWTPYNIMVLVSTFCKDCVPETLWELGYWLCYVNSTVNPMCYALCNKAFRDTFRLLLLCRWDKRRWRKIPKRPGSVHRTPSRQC
Chain of Alpha-galactosidase (Coffea arabica) (Q42656 whole entry, looked up): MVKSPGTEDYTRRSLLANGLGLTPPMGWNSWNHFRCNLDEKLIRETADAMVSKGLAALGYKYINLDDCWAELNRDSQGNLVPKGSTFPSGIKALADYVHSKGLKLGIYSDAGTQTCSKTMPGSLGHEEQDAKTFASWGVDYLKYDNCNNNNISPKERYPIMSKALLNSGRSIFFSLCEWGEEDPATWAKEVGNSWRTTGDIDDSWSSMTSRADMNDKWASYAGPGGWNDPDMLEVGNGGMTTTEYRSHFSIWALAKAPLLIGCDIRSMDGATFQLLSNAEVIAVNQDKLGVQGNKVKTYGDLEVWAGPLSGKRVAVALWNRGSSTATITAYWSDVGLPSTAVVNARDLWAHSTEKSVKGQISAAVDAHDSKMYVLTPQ
Chain of Pyruvate kinase (Leishmania mexicana) (Q27686 2-499 E452W): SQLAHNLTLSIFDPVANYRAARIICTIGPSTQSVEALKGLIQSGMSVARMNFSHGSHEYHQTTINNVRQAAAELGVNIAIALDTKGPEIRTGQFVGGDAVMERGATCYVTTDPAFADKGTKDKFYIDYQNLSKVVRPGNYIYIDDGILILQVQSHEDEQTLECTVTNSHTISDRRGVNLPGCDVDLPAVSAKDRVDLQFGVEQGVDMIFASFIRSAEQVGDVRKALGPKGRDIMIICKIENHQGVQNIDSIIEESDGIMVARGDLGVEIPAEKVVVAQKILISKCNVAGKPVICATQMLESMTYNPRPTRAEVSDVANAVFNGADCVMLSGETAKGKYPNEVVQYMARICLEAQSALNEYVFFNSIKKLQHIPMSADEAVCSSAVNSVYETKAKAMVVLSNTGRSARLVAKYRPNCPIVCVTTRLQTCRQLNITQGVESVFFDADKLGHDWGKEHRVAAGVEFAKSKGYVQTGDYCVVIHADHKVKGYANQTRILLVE
Chain of Guanine nucleotide-binding protein G(i) subunit alpha-1 (Homo sapiens) (P63096 whole entry, looked up): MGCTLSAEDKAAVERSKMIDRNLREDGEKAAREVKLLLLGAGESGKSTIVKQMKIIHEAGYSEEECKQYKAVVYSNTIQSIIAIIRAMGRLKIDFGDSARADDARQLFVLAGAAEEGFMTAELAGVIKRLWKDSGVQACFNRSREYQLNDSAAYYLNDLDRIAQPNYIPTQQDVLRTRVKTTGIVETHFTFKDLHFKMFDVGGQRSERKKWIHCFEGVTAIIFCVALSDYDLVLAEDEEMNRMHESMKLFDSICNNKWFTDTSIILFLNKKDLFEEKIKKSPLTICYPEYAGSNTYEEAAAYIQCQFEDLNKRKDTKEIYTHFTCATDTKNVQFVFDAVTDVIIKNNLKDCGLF
Chain of Pyruvate kinase PKM (Homo sapiens) (P14618 whole entry, looked up): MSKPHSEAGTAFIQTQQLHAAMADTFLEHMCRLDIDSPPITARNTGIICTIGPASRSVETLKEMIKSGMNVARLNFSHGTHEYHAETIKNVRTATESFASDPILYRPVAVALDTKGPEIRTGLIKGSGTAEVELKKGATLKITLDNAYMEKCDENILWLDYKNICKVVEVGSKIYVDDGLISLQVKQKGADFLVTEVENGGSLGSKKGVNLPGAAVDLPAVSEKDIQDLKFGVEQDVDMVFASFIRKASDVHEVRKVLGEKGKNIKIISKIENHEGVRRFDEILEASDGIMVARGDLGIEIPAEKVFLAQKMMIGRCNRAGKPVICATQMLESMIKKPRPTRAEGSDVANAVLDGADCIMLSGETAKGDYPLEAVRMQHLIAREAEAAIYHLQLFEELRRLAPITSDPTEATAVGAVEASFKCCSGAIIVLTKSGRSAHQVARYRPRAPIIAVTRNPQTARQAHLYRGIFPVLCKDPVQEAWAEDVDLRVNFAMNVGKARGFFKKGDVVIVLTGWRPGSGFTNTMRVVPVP

`ClCC[N+]12CC[N+](CCCl)(CC1)C2` (tested in a mixture with another compound): the Potency in [1] was more than 11.4 µM. In addition, the activity change, negative = inhibition is 1.69% in assay [2], -23.8% in assay [3] and 2.18% [at 11.4 µM] in [5]. For the same compound, the activity, negative = inhibition in assay [4] was 3.41%. In addition, the compound was classed as inactive in assay [6].

As for `C=C[C@@H]1CN2CC[C@H]1C[C@H]2[C@H](O)c1ccnc2ccccc12`, the Potency in [1] was more than 11.4 µM; in assay [8], more than 46 µM; in assay [9], more than 9.22 µM; in [10] it was 3.98 µM (active). Also, in assay [7], the Potency entry was “inactive”. Also, the activity, negative = inhibition in [4] is 3.16%. The activity change, negative = inhibition in assay [5] was 5.22% [at 11.4 µM]. Besides, the compound was classed as inactive in assay [6].

As for `CC[C@@H]1[C@@H]2Cc3ccc(O)cc3[C@@]1(CC)CCN2C`, in [1], the Potency was more than 11.4 µM. The activity change, negative = inhibition is -9.39% in assay [2], 17.1% in assay [3] and 2.22% [at 11.4 µM] in assay [5]. Also, in assay [4], the activity, negative = inhibition is 2.87%. Moreover, the compound was classed as inactive in assay [6].

Turning to `Cc1ccc(NC(=[OH+])c2cc3ccccc3cc2O)c(C)c1.Cc1ccc(NC(=[OH+])c2cc3ccccc3cc2O)c(C)c1.[Ni]`, the Potency was more than 11.4 µM in assay [1], 0.251 µM (active) in assay [7], more than 46 µM in assay [8] and 2 µM (active) in [11]. For the same compound, in [5], the activity change, negative = inhibition was 1.02% [at 11.4 µM]. For the same compound, in assay [6], the outcome was inactive.

Regarding `O=C(O)CNC(=O)c1ccc([As](=O)(O)O)cc1`, the Potency in [1] was more than 11.4 µM; in assay [8], more than 46 µM. Also, the activity change, negative = inhibition in assay [2] is 9.68%; in assay [3], 7.56%; in assay [5], 36.2% [at 11.4 µM]. Besides, the activity, negative = inhibition in [4] was 12.9%. For the same compound, the compound was called inactive in assay [6].

Regarding `CCCOC(=O)[C@@H]1[C@@H](C(=O)O)[C@H]2CC[C@@H]1O2`, the Potency in assay [1] is more than 11.4 µM; in assay [8] it was more than 46 µM; in assay [9] it was more than 9.22 µM. The values for the activity change, negative = inhibition in [2] and in assay [5] were 5.41% and 6.67% [at 11.4 µM], respectively. The activity, negative = inhibition in assay [4] is 8.61%. Also, in [6], the compound was called inactive.

In the case of `C[C@@]12CC[C@H]3[C@@H](CC=C4C[C@H](OS(=O)(=O)O)CC[C@]43C)[C@H]1CCC2=O`, the activity change, negative = inhibition in assay [2] is -6.95% [at 38 µM]; in assay [3], -0.252% [at 38 µM]. Moreover, the Potency result in assay [7], in assay [5], in assay [14] and in [15] was “inactive” in each case. For the same compound, the activity, negative = inhibition in assay [4] is -15.3% [at 38 µM]. Also, the Potency in [8] and in [9] was more than 46 µM throughout. The compound was classed as inactive in [6], in assay [12], in assay [13], in assay [16], in assay [17] and in assay [18]. The call in [19] and in assay [20] was inactive.
